Results on 20 molecules are retold here after PubChem BioAssay.

Each structure is given as a SMILES string. Results filed as inconclusive are left out. For part of these data: Entries with a potency or affinity are not part of this list. Calls of active or inactive are those of the source. Unless noted, no rule for the calls is given here.

Assay [1] in a line: viability loss in pontine glioma line – cell-based, SU-DIPG-XIII, MIPE4.0, CellTiter-Glo, qHTS, dose response (AID 1347061; cut-off not given, nearly all actives have AC50 up to about 37 µM;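 also: cells exposed to compound for 48 hours before readout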). As to conditions: CellTiter-Glo ATP luminescence. Background: ATP-based viability assays read luminescence as a measure of living cells.
Assay [2] in a line: blockers of polyQ-driven CASP3 activation – cell-based (AID 1583). The conditions noted are these: polyglutamine-induced caspase-3 activation, cell assay; stronger effect = higher value;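 tested at 10 µM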.
The nature of assay [3]: yeast 75Q aggregation reduction – 75Q-TubU reporter (AID 1593). As to conditions: Yeast 75Q polyglutamine aggregation reporter.
The nature of assay [4]: restoration of touch response, mutant HTT neurons – whole organism, C. elegans mechanosensory neurons, N-terminal huntingtin (AID 1599). The conditions noted are these: C. elegans polyQ-huntingtin mechanosensory neurons, stronger effect = higher value.
A short description of assay [5]: blockers of cytochrome c efflux from mitochondria – biochemical, purified mitochondria (AID 1603).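 Also: mouse liver mitochondria challenged with calcium chloride; signal normalized to the plate average as 100%.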 As to conditions: stronger effect = lower value.
Assay [6] is described as follows: polyglutamine aggregate formation blockers (AID 1604). As to conditions: polyglutamine-induced protein aggregation inhibition assay; stronger effect = higher value; tested at 2.5 µM.
The nature of assay [7]: glutamate transport activators, MN-1 cells, MN-1 cell line (AID 1612).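 Also: tested at 1 µM final; 0% = mean of DMSO vehicle wells on each plate; positive means more glutamate uptake than control and negative means less.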 As to conditions: MN-1 motor neuron cells, stronger effect = higher value.
Assay [8] in a line: GFP-Q80 aggregate reduction, neuronal-like cells, cell-based, NGF-treated PC12, GFPQ80 (AID 1614).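 Also: lower means fewer inclusions and 0 means no inclusions at all.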 As to conditions: PC12 NGF-treated GFP-polyQ80 inclusion reduction.
Assay [9] is described as follows: 75Q-TubH aggregate inhibition, S. cerevisiae, yeast (AID 1616). As to conditions: S. cerevisiae 75Q-TubH polyglutamine aggregation suppression; stronger effect = higher value.
The nature of assay [10]: viability loss in pontine glioma line – cell-based, SU-DIPG-XVII, MIPE5.0, CellTiter-Glo, qHTS, dose response (AID 1347060; cut-off not given, nearly all actives have AC50 up to about 26 µM;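 as to AC50: cells exposed to compound for 48 hours before viability readout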). As to conditions: CellTiter-Glo ATP luminescence.
A short description of assay [11]: compounds altering circadian rhythm period length – cell-based, LOPAC library, luminescence reporter (AID 2774).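 Also: values are relative to mean of DMSO wells on each plate.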 As to conditions: circadian reporter cells, at 7 µM, actives lie on both sides.
For assay [12], the system named is Hepatitis C virus NS3 helicase. In words: blockers of NS3h binding to ssDNA – biochemical, fluorescence polarization, LOPAC1280 library, primary screen (AID 687035; in the data active = inhibition above about 37%). The conditions noted are these: Purified HCV NS3 helicase, Cy5-dT15 ssDNA binding fluorescence polarization; stronger effect = higher value; concentration not given here.
The nature of assay [13]: compounds altering Cy5-DNA-NS3h complex signal – biochemical, LOPAC1280, artefact control for HCV NS3 helicase inhibitor project (AID 687037). The conditions noted are these: Cy5-DNA-NS3h complex fluorescence interference counterscreen.
Assay [14] in a line: blockers of cellular phospholipid synthesis – cell-based, LOPAC library, screen 4, primary screen (AID 1347384). As to conditions: animal cells, phospholipid biosynthesis inhibition screen; at 10 µM.
Assay [15] is described as follows: compounds altering HSF1 focus formation in cells – imaging, Selleck Cancer Library (AID 1347162; in the data active = plate-normalised HSF1 focus index below about 0.46). As to conditions: human cells, HSF1 nuclear foci imaging, at 10 µM; SSMD: measured here: HSF1 foci SSMD mean; cell count: measured here: cell number; plate-normalised HSF1 focus index: stronger effect = lower value.

As for `C[C@H]1[C@H](NC(=O)/C(=N/OC(C)(C)C(=O)O)c2csc(N)n2)C(=O)N1S(=O)(=O)O` (stereo in doubt), the molecule was classed as inactive in assay [1].

`CN(N=O)C(=O)N[C@@H]1[C@@H](O)[C@H](O)[C@@H](CO)O[C@@H]1O`: in assay [2], the inhibition is -0.83%. In [3], this molecule gave a score of 1.48. The rescue above control in assay [4] is -12.1. In assay [5], the cytochrome c release ratio turned out to be 1.09. In assay [6], this molecule displayed an inhibition of aggregation of 69%. For the same molecule, in assay [7], the glutamate uptake change was -14.8%. Moreover, the inclusion score in assay [8] came to 2. In [9], this molecule came in with an aggregation suppression score of 1.03. Moreover, in assay [10], the molecule was called inactive.

Turning to `C#CCN(C)CCCOc1ccc(Cl)cc1Cl`, in assay [11], the period change was 0.03 h (inactive). The inhibition in assay [12] is -6% (inactive). For the same molecule, in assay [13], the fluorescence ratio (interference) is 1 (inactive). Moreover, the result in [14] was inactive.

As to `COc1cccc2c1C(=O)c1c(O)c3c(c(O)c1C2=O)C[C@@](O)(C(C)=O)C[C@@H]3O[C@H]1C[C@H](N)[C@H](O)[C@H](C)O1`, in [10], the AC50 is 118 nM (active). Besides, in assay [15], the SSMD was -15.6, the cell count is 7130 and the plate-normalised HSF1 focus index is 0.198 (active).

`COc1cc2c(c(OC)c1OC)-c1ccc(OC)c(=O)cc1[C@@H](NC(C)=O)CC2`: the inhibition in assay [2] is -76.8%; in assay [12], -1% (inactive). The molecule further returned a score in [3] of 1.26. The same molecule gave a rescue above control in [4] of -5.06. Besides, the cytochrome c release ratio in assay [5] turned out to be 0.87. Also, the inhibition of aggregation in assay [6] stood at 97.2%. Also, in assay [7], the glutamate uptake change is -10.3%. The aggregation suppression score in assay [9] turned out to be 1.64. In assay [11], the period change was -0.41 h (inactive). Moreover, the fluorescence ratio (interference) in [13] is 1 (inactive). For the same molecule, in [10], the AC50 was 29.5 nM (active). Besides, the molecule was called inactive in assay [14].

For the molecule `CCN(CC)C(=O)c1ccc(O)c(OC)c1`, the period change in assay [11] is -1.55 h (active). Moreover, the inhibition in assay [12] was 0% (inactive). The fluorescence ratio (interference) in [13] is 1 (inactive). In addition, the outcome in [14] was inactive.

Take `COc1c(C)c2c(c(O)c1C/C=C(\C)CCC(=O)OCCN1CCOCC1)C(=O)OC2`: the AC50 in [10] was 590 nM (active). Moreover, in assay [15], the SSMD was -0.00851, the cell count worked out at 7610 and the plate-normalised HSF1 focus index is 0.999 (inactive).

Turning to `CN1CCN(c2c(F)cc3c(=O)c(C(=O)O)cn4c3c2OCN4C)CC1`, the molecule was classed as inactive in assay [1].

For `Cc1cc(=O)oc2cc(O)ccc12`, the half-maximal activity concentration (AC50) in assay [1] is 418 nM (active).

As to `COc1cc2ncnc(Nc3ccc(F)c(Cl)c3)c2cc1OCCCN1CCOCC1`, the half-maximal activity concentration (AC50) in assay [1] is 38200 nM (active). Besides, in assay [15], the SSMD was -3.63, the cell count was 5320 and the plate-normalised HSF1 focus index was 0.813 (inactive).

`O=C(CCCCCCC(=O)Nc1ccccc1)NO`: in assay [10], the AC50 was 1860 nM (active). Further, in assay [15], the SSMD is -0.489, the cell count was found to be 6970 and the plate-normalised HSF1 focus index was 0.984 (inactive).

Take `CC(C)(Oc1ccc(C2CC2(Cl)Cl)cc1)C(=O)O` (configuration not stated): the period change in [11] was 0.045 h (inactive). Further, the inhibition in [12] was -1% (inactive). Also, the fluorescence ratio (interference) in assay [13] was 1 (inactive). Also, the molecule was called inactive in assay [1] and in assay [14].

For the molecule `CC(=O)c1ccc2c(c1)N(CCCN(C)C)c1ccccc1S2`, in assay [14], the result was inactive.

As to `CCN(C)C(=O)Oc1cccc([C@H](C)N(C)C)c1`, the result in assay [1] was inactive.

Consider `O=C1Cc2cc(CCN3CCN(c4nsc5ccccc45)CC3)c(Cl)cc2N1`, for which, in [12], the inhibition was 2% (inactive). For the same molecule, the fluorescence ratio (interference) in assay [13] was 1 (inactive). Further, the molecule was classed as inactive in assay [14].

For the molecule `O=C(O)[C@H](O)[C@@H](O)[C@H](O[C@@H]1O[C@H](CO)[C@H](O)[C@H](O)[C@H]1O)[C@H](O)CO`, the call in assay [10] was inactive.

Consider `OC(CCN1CCCCC1)(c1ccccc1)C1CC2C=CC1C2` (configuration not stated), for which the inhibition in assay [12] was -3% (inactive). Also, in assay [13], the fluorescence ratio (interference) is 1 (inactive). In addition, the outcome in assay [1] and in assay [14] was inactive.

As for `O=C(O)c1cc(=O)[nH]c(=O)[nH]1`, the outcome in [10] was inactive.

Regarding `CCCN(CCC)CCc1cccc2c1CC(=O)N2`, in assay [11], the period change is 0.155 h (inactive). Moreover, the inhibition in assay [12] is -3% (inactive). Further, in [13], the fluorescence ratio (interference) is 1 (inactive). In addition, in assay [14], the molecule was classed as inactive.

Regarding `O=C(O)CN(CCN(CC(=O)O)CC(=O)O)CCN(CC(=O)O)CC(=O)O`, the period change in [11] is 0.145 h (inactive). Further, the inhibition in [12] was -2% (inactive). The fluorescence ratio (interference) in [13] was 1 (inactive). For the same molecule, in [14], the result was inactive.

By inhibition is commonly meant the change of the read-out against control, counted positive when it falls. As usually defined, the AC50 is the concentration at which the activity in the assay is half-maximal.
